Measurements: PubChem BioAssay
Records with an inconclusive call do not appear. Activity calls are given as the source filed them.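 Rule for the calls, unless noted: active = GFP response, as percent of the DMSO control, above the screen-wide mean plus 3 SD, about 139; inconclusive = no response measured because the compound's own fluorescence interfered; inactive = the rest.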

Assays:
[1] = rapamycin-like changes in RPL19A-GFP expression – cell-based, S. cerevisiae, multiplex flow cytometry, primary screen (AID 1862; in the data active = percent of DMSO control GFP below about 86%;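 note: lower values mimic rapamycin by blocking the RPL19A rise seen in DMSO cells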); conditions: S. cerevisiae RPL19A-GFP strain, flow cytometry fluorescence, 3 h; at 10 µM; stronger effect = lower value
[2] = TOR pathway GLN3 branch reporter MEP2-GFP changes – S. cerevisiae, multiplex flow cytometry, primary screen (AID 1867);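 note: median GFP channel fluorescence of barcode-gated MEP2-GFP cells measured by flow cytometry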; conditions: S. cerevisiae MEP2-GFP strain, 3 h, at 10 µM, stronger effect = higher value, 100% means same as DMSO wells
[3] = TOR pathway RTG branch CIT2 reporter changes – S. cerevisiae, GFP fusion, multiplex flow cytometry, primary screen (AID 1870;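 active = percent response above a set limit, the screen-wide mean plus 3 SD, cut at about 130% in these data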;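 note: barcoded CIT2-GFP strain pooled with four other GFP strains with rapamycin as positive control; median GFP fluorescence per well over plate mean of DMSO wells so 100% = DMSO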); conditions: S. cerevisiae CIT2-GFP expression, 3 h, at 10 µM, stronger effect = higher value
[4] = TOR pathway LAP4-GFP level changes – S. cerevisiae, multiplex flow cytometry, primary screen (AID 1873;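 active = GFP signal, as percent of the solvent control, above the screen mean plus 3 SD, about 149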); conditions: S. cerevisiae LAP4-GFP expression, 3 h, at 10 µM, stronger effect = higher value
[5] = yeast AGP1-GFP level changes, GLN3 branch – cell-based, multiplex flow cytometry, S. cerevisiae, primary screen (AID 1887;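 active = GFP signal above the screen-wide mean plus 3 SD, that is over about 124.5% of the solvent control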;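 note: AGP1-GFP fusion strain of S. cerevisiae within a five-strain barcoded multiplex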); conditions: 3 h, at 10 µM, stronger effect = higher value
[6] = reduced mouse 2C T cell binding to pMHC/ICAM-1 vesicles – MLPCN validation set, flow cytometry, LFA-1/ICAM-1 modulator project, pilot screen (AID 2523;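 active = response below a set limit, under 55% cells CD8-positive and vesicle-bound, and CD8 cells' 90th-percentile brightness under 279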;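 for vesicle binding response: mean PE anti-B7-1 fluorescence of CD8+ cells relative to row control; 100% = QL9-loaded vesicles with DMSO vehicle in the same plate row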); conditions: 2C mouse CD8+ T cells, at 7 µM, stronger effect = lower value; double positive events: measured here: CD8+/vesicle+ event percentage
[7] = target: Integrin beta-1 (Homo sapiens) + Integrin alpha-4 (Homo sapiens) (UniProt P13612+P05556); assay: alpha4beta1 integrin LIBS antibody binding reduction – U937 cells, HUTS-21 mAb, flow cytometry, validation set, VLA-4 allosteric modulator project, pilot screen (AID 2674;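 active = inhibition above 50%, about 3 SD of the validation set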;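 note: antibody binding induced by the VLA-4 ligand LDV present at three times its Kd; 0% = LDV ligand with antibody and no compound and 100% = antibody without LDV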); conditions: HUTS-21 LIBS mAb binding, at 6.7 µM, stronger effect = higher value, binding induced by LDV ligand
Integrin beta-1 (Homo sapiens) + Integrin alpha-4 (Homo sapiens), sequence (P05556 whole entry, looked up): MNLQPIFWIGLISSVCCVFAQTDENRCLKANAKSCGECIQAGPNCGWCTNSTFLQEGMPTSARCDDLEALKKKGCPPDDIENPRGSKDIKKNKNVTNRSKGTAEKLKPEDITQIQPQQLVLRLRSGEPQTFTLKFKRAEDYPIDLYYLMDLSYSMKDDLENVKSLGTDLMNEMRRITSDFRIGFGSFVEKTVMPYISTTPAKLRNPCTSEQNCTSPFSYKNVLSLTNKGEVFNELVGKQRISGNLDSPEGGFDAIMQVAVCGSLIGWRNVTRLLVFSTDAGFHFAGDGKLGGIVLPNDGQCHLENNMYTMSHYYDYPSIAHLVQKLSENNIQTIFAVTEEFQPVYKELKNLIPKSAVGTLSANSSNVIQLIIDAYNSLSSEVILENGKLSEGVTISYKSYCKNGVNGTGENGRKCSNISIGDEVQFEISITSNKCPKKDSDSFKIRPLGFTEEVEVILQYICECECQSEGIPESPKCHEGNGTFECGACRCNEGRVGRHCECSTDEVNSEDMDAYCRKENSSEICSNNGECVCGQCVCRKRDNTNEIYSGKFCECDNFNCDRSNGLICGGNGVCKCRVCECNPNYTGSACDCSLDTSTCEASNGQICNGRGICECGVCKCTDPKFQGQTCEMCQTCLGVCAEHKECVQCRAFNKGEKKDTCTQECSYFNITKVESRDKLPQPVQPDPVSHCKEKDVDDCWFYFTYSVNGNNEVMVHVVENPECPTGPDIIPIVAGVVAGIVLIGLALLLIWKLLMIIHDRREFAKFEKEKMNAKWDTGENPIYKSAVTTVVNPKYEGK
Integrin beta-1 (Homo sapiens) + Integrin alpha-4 (Homo sapiens), sequence (P13612 whole entry, looked up): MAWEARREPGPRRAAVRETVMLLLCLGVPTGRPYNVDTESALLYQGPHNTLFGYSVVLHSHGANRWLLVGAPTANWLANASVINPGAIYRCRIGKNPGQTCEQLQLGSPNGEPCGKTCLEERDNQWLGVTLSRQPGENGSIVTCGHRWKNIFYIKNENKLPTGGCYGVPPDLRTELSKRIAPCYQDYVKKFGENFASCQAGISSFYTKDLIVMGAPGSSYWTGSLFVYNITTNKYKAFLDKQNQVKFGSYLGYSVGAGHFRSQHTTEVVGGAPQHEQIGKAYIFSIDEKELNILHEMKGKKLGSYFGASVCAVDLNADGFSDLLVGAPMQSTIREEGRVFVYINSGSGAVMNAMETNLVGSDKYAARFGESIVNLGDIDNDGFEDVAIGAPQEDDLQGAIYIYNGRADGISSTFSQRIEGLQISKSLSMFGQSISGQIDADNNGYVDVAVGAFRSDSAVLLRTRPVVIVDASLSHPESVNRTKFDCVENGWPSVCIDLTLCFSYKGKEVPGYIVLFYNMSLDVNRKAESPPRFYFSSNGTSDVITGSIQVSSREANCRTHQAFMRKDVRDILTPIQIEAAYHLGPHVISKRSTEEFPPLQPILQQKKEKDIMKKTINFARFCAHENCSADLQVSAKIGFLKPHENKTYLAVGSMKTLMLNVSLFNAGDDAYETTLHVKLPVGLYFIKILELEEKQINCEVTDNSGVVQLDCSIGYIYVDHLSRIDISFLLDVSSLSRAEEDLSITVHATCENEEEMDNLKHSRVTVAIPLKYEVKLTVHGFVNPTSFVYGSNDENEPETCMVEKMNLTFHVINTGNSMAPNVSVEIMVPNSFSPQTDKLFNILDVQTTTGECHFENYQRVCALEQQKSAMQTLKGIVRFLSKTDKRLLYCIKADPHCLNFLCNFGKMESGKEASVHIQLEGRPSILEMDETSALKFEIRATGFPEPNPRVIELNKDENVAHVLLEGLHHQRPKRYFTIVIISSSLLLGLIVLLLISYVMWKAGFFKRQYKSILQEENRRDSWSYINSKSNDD

[8] = calorie-restriction mimetic ROS inhibitors, yeast – validation compound set, pilot screen (AID 2706;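 active = superoxide response below 65% of plate, a cut near 3 SD across the whole screen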;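 note: yeast exposed to compound for one week at 30 degrees C before staining; 100% = mean of all compound wells on the same plate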); conditions: S. cerevisiae aging, superoxide DHE fluorescence; at 10 µM; stronger effect = lower value
[9] = target: Beta-adrenergic receptor kinase 1 (Homo sapiens) (UniProt P25098); assay: GRK2 binders displacing RNA aptamer, biochemical, validation, human GRK2, bead flow cytometry (AID 488806;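 active = aptamer binding inhibition above 30%, about 3 SD of noise from non-fluorescent compounds; inactive = inhibition at or below 30%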); conditions: bead-bound GRK2, FAM-aptamer displacement, at 10 µM, stronger effect = higher value
Beta-adrenergic receptor kinase 1 (Homo sapiens), sequence (P25098 whole entry, looked up): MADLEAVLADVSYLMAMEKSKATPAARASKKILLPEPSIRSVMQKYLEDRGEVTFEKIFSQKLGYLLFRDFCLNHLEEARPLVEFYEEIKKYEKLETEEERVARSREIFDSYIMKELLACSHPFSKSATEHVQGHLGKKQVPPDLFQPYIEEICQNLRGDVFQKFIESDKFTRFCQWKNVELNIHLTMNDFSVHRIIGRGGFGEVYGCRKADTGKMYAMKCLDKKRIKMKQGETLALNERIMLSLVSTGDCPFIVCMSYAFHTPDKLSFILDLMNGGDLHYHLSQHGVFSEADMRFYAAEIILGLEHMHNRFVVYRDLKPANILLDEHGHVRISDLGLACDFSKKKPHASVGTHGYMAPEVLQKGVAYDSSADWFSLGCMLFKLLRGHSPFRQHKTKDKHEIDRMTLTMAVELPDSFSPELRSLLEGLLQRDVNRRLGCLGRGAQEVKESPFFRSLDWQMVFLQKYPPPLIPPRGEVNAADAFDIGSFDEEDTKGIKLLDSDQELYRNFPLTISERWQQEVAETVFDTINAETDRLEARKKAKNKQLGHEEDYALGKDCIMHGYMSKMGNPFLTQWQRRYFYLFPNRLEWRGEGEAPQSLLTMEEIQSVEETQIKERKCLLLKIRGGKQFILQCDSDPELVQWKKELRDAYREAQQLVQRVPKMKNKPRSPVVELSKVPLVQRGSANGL

[10] = target: Beta-2 adrenergic receptor (Homo sapiens) (UniProt P07550); assay: agonist-induced loss of surface beta2AR – cell-based, FAP fluorogen, flow cytometry, validation set, pilot screen (AID 504459;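 active = percent response above 42, roughly 3 SD of non-fluorescent test compounds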;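 note: agonist-driven loss of surface beta2AR via internalization measured by FAP dye flow cytometry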); conditions: Am2.2-beta2AR cells, at 10 µM, stronger effect = higher value
Beta-2 adrenergic receptor (Homo sapiens), sequence (P07550 whole entry, looked up): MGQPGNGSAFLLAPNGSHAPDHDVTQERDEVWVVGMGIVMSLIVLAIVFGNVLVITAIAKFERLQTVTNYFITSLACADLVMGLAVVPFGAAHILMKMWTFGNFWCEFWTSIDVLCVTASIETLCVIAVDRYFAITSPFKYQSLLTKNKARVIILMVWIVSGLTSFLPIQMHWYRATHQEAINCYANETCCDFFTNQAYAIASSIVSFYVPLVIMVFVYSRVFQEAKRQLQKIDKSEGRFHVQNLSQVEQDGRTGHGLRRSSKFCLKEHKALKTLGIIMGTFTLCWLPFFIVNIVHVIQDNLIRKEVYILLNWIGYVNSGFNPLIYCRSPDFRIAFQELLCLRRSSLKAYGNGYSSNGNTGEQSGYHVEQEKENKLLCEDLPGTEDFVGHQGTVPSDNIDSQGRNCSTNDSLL

[11] = target: AP-2 complex subunit beta (Homo sapiens) (UniProt P63010); assay: beta-arrestin/AP2 interaction blockers – biochemical, validation set, GST-AP2 beads, flow cytometry, pilot screen (AID 504541;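 active = inhibition above 54%, about 3 SD of non-fluorescent compounds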;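 note: AP2 carries R879A mutation and is captured from E. coli lysate; bead-bound FITC arrestin peptide fluorescence measuring arrestin peptide binding to AP2; 0% = DMSO wells and 100% = excess unlabeled arrestin peptide control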); conditions: FITC arrestin peptide, at 10 µM, stronger effect = higher value, AP2 beta2 appendage fragment, R879A mutant
AP-2 complex subunit beta (Homo sapiens), sequence (P63010 whole entry, looked up, the tested form may be a part, one chain of several): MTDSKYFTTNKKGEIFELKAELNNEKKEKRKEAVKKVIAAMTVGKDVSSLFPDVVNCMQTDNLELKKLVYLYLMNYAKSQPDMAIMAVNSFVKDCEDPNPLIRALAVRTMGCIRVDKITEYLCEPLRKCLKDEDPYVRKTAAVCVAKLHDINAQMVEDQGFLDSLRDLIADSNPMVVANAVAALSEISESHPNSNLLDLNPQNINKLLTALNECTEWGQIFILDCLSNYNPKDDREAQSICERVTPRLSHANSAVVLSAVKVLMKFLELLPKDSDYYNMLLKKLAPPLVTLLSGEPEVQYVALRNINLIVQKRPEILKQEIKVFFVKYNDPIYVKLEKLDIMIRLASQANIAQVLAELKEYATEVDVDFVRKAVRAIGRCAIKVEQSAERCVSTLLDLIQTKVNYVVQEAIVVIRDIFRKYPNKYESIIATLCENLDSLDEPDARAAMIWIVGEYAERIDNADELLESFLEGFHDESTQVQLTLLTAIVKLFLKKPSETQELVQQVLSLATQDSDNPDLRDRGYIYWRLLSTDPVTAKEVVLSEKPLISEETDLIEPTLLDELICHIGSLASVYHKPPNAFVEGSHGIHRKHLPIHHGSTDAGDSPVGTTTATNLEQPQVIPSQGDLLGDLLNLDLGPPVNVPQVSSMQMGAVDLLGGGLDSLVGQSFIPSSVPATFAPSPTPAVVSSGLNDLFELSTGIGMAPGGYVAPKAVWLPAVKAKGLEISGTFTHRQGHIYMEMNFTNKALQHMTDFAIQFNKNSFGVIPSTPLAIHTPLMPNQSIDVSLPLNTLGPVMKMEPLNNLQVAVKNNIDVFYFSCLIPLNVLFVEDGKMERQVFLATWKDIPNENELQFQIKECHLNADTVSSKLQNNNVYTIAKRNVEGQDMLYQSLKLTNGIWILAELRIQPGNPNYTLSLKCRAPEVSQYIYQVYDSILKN

[12] = cytosolic pH regulators acting via V-ATPase – S. cerevisiae, pHLuorin, HTS validation (AID 504600; in the data active = response above about 15%;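 note: plate controls were DMSO for no effect and reference compound for full effect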); conditions: V-ATPase proton transport, at 10 µM, stronger effect = higher value
[13] = test system: anti-desmoglein-3 scFv antibody binding to human DSG3; assay: blockers of pathogenic pemphigus antibody–desmoglein-3 binding – biochemical, validation compound set, bead-based, flow cytometry, pilot screen (AID 588368;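 active = binding below the plate cutoff, the plate median minus 3 SD, with a reading above zero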;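 note: signal is the median channel fluorescence of bead-bound GFP antibody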); conditions: Protein G beads, DSG3-Fc, scFv-GFP binding, at 10 µM, stronger effect = lower value
[14] = Nile Red efflux blockade in pump-expressing yeast – validation compound set, multiplex, phenotypic, pilot screen (AID 588506;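 active = efflux inhibition above 0.42, the validation set average plus 4 SD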;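 note: Nile Red retained in cells so higher fluorescence means more efflux inhibition; 0 = negative control wells and 1 = enniatin B 25 µM full block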); conditions: S. cerevisiae pump-expressing triplex, Nile Red efflux flow cytometry; at 10 µM; stronger effect = higher value; the pumps come from Candida albicans
[15] = target: ATP-binding cassette sub-family B member 6 (Homo sapiens) (UniProt Q9NP58); assay: blockers of ABCB6-driven porphyrin uptake – K562-ABCB6 cells, flow cytometry, validation set, pilot screen (AID 588550;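 active = inhibition above the screen-wide mean plus 3 SD, about 51%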;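 note: 0% = DMSO wells and 100% = benzethonium chloride 70 µM positive control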); conditions: K562-ABCB6 porphyrin accumulation, 1 h, at 10 µM, stronger effect = higher value
ATP-binding cassette sub-family B member 6 (Homo sapiens), sequence (Q9NP58 whole entry, looked up): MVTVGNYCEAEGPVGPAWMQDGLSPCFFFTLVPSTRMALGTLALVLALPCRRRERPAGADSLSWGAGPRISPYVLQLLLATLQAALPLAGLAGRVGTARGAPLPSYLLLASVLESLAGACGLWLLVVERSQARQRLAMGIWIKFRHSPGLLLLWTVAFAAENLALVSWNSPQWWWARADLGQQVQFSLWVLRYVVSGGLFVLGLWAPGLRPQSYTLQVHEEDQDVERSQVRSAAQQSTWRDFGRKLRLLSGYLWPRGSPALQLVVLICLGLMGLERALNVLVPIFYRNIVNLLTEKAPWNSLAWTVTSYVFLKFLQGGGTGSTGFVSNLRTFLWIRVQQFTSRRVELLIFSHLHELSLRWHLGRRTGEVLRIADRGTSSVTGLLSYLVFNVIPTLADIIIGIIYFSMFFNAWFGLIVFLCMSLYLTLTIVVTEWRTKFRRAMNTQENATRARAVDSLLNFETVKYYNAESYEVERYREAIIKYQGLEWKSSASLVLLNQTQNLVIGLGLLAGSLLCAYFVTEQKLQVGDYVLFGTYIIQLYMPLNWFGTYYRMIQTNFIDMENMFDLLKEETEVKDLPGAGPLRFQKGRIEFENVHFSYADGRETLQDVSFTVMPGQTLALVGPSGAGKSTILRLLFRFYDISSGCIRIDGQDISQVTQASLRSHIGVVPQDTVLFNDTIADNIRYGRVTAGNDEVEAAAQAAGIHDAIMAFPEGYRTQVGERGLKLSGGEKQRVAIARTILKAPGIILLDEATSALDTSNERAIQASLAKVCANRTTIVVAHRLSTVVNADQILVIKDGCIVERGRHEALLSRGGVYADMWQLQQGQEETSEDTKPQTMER

[16] = AML differentiation inducers, ER-HoxA9 marrow cells – cell-based, GFP/MAC1 double positive, flow cytometry, validation set, primary screen (AID 588685;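 active = differentiation response of at least 50%, scaled between solvent and reference control, from cells with both markers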;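 note: compound exposure lasts four days before antibody staining and flow analysis; 0% = DMSO wells and 100% = 5 µM fulvestrant positive control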); conditions: stronger effect = higher value, normalized: vehicle 0, fulvestrant 100

NCCCC(N)(C(=O)O)C(F)F (stereo not given)
percent of DMSO control GFP [1]: 93.5% (inactive)
GFP response vs DMSO [2]: 99.7% (inactive)
percent response of DMSO control [3]: 98.6% (inactive)
GFP response vs DMSO [4]: 107% (inactive)
GFP response, % of DMSO [5]: 112% (inactive)
double positive events [6]: 62.2%
vesicle binding response [6]: 174% (inactive)
inhibition [7]: 5.61% (inactive)
superoxide response (% of plate) [8]: 105% (inactive)
aptamer binding inhibition [9]: 3% (inactive)
response [10]: 5.08% (inactive)
inhibition [11]: 13.1% (inactive)
response [12]: -10.9% (inactive)
binding (% of control) [13]: 97.7% (inactive)
efflux inhibition (fraction of control) [14]: -0.135 (inactive)
inhibition [15]: -5% (inactive)
differentiation response [16]: -4.57% (inactive)

Cc1ccc2[nH]c(=O)c(Cc3ccccc3)c(O)c2c1
percent of DMSO control GFP [1]: 102% (inactive)
GFP response vs DMSO [2]: 105% (inactive)
percent response of DMSO control [3]: 107% (inactive)
GFP response vs DMSO [4]: 94.7% (inactive)
GFP response, % of DMSO [5]: 102% (inactive)
double positive events [6]: 60.7%
vesicle binding response [6]: 224% (inactive)
inhibition [7]: 3.7% (inactive)
superoxide response (% of plate) [8]: 105% (inactive)
aptamer binding inhibition [9]: 0% (inactive)
response [10]: -3.71% (inactive)
inhibition [11]: -9.35% (inactive)
response [12]: 4.49% (inactive)
binding (% of control) [13]: 90.6% (inactive)
efflux inhibition (fraction of control) [14]: -0.07 (inactive)
inhibition [15]: -1% (inactive)
differentiation response [16]: -8.55% (inactive)

CCOC(=O)Cn1c(C)cc(=O)c2ccccc21
percent of DMSO control GFP [1]: 97.6% (inactive)
GFP response vs DMSO [2]: 114% (inactive)
percent response of DMSO control [3]: 91% (inactive)
GFP response vs DMSO [4]: 117% (inactive)
GFP response, % of DMSO [5]: 103% (inactive)
double positive events [6]: 59.9%
vesicle binding response [6]: 226% (inactive)
inhibition [7]: 10.5% (inactive)
superoxide response (% of plate) [8]: 103% (inactive)
aptamer binding inhibition [9]: 0% (inactive)
response [10]: 8.73% (inactive)
inhibition [11]: 56.3% (active)
response [12]: -4.51% (inactive)
binding (% of control) [13]: 92.6% (inactive)
efflux inhibition (fraction of control) [14]: 0.3 (inactive)
inhibition [15]: 0% (inactive)
differentiation response [16]: 114% (active)

CC(CCc1ccccc1)NC(=O)/C=C/c1ccccc1 (stereo not given)
percent of DMSO control GFP [1]: 92.6% (inactive)
GFP response vs DMSO [2]: 132% (inactive)
percent response of DMSO control [3]: 107% (inactive)
GFP response vs DMSO [4]: 92.4% (inactive)
GFP response, % of DMSO [5]: 81.7% (inactive)
double positive events [6]: 61.8%
vesicle binding response [6]: 129% (inactive)
inhibition [7]: 1.61% (inactive)
superoxide response (% of plate) [8]: 91.7% (inactive)
aptamer binding inhibition [9]: 5% (inactive)
response [10]: -12.9% (inactive)
inhibition [11]: -0.16% (inactive)
response [12]: 1.44% (inactive)
binding (% of control) [13]: 103% (inactive)
efflux inhibition (fraction of control) [14]: -0.13 (inactive)
inhibition [15]: 12% (inactive)
differentiation response [16]: 0% (inactive)

CC/C(=C(\c1ccc(O)cc1)c1ccc(OCCN(C)C)cc1)c1ccccc1
percent of DMSO control GFP [1]: 107% (inactive)
GFP response vs DMSO [2]: 108% (inactive)
percent response of DMSO control [3]: 109% (inactive)
GFP response vs DMSO [4]: 99.1% (inactive)
GFP response, % of DMSO [5]: 114% (inactive)
double positive events [6]: 62.9%
vesicle binding response [6]: 157% (inactive)
inhibition [7]: 15% (inactive)
superoxide response (% of plate) [8]: 97.5% (inactive)
aptamer binding inhibition [9]: -6% (inactive)
response [10]: 38.5% (inactive)
inhibition [11]: 42.2% (inactive)
response [12]: -1.39% (inactive)
binding (% of control) [13]: 112% (inactive)
efflux inhibition (fraction of control) [14]: 0.29 (inactive)
inhibition [15]: 21% (inactive)
differentiation response [16]: -3.11% (inactive)
